Measurements from PMC5540273 (PLoS ONE, 2017).

Assays:
Conditions in all cases: concentration: 1 μM, replicates: in singlicate; n = 1
PCTK2 = system: T1, PCTK2
T1 construct: gene CDK17

PCTK3 = system: T2, PCTK3
T2 construct: gene CDK18

PDGFRA = system: PDGFRA
PDGFRB = system: PDGFRB
PDPK1 = system: PDPK1
PFTAIRE2 = system: PFTAIRE2
PFTK1 = system: T3, PFTK1
T3 construct: gene CDK14

PHKG1 = system: PHKG1
PHKG2 = system: PHKG2
PIK3C2B = system: PIK3C2B
PIK3C2G = system: PIK3C2G
PIK3CA = system: PIK3CA
PIK3CB = system: PIK3CB
PIK3CD = system: PIK3CD
PIK3CG = system: PIK3CG
PIK4CB = system: T4, PIK4CB
T4 construct: gene PI4KB

PIKFYVE = system: PIKFYVE
PIM1 = system: PIM1
PIM2 = system: PIM2
PIM3 = system: PIM3
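Note: KINOMEscan kinase panel screen.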

| SMILES | %Inh (PCTK2) [%] | %Inh (PCTK3) [%] | %Inh (PDGFRA) [%] | %Inh (PDGFRB) [%] | %Inh (PDPK1) [%] | %Inh (PFTAIRE2) [%] | %Inh (PFTK1) [%] | %Inh (PHKG1) [%] | %Inh (PHKG2) [%] | %Inh (PIK3C2B) [%] | %Inh (PIK3C2G) [%] | %Inh (PIK3CA) [%] | %Inh (PIK3CB) [%] | %Inh (PIK3CD) [%] | %Inh (PIK3CG) [%] | %Inh (PIK4CB) [%] | %Inh (PIKFYVE) [%] | %Inh (PIM1) [%] | %Inh (PIM2) [%] | %Inh (PIM3) [%] |
| --- | --- | --- | --- | --- | --- | --- | --- | --- | --- | --- | --- | --- | --- | --- | --- | --- | --- | --- | --- | --- |
| O=C(Nc1n[nH]c2cc(-c3ccoc3)ccc12)C1CC1 [SB-738481] | 51 | 22 | 62 | 90 | 0 | 21 | 29 | 0 | 0 | 7 | 0 | 0 | 13 | 5 | 12 | 8 | 1 | 0 | 0 | 0 |
| COc1cc(Nc2nccc(N3CCC(NC(=O)Nc4cccc(C(C)=O)c4)C3)n2)cc(OC)c1OC (stereo not shown) [GSK1379753] | 26 | 0 | 0 | 77 | 0 | 0 | 23 | 0 | 2 | 0 | 0 | 5 | 0 | 46 | 20 | 78 | 0 | 0 | 0 | 0 |
| CCn1c(-c2nonc2N)nc2c(C#CC(C)(C)O)ncc(OCCCCN)c21.O=C(O)C(F)(F)F.O=C(O)C(F)(F)F [GSK507274] | 0 | 0 | 0 | 25 | 0 | 6 | 32 | 5 | 0 | 0 | 11 | 0 | 0 | 0 | 0 | 0 | 88 | 69 | 85 | 78 |
| COc1cccc(C(=O)Nc2cccc(Oc3ccc4nc(NC(=O)C5CC5)cn4n3)c2)c1 | 0 | 12 | 99.9 | 100 | 0 | 8 | 4 | 0 | 0 | 0 | 1 | 0 | 0 | 0 | 0 | 0 | 0 | 9 | 11 | 17 |
| COc1cc(Nc2ncc3c(C)nc(-c4cc5ccccc5[nH]4)n3n2)cc(OC)c1OC [GW869516] | 32 | 6 | 0 | 29 | 0 | 0 | 4 | 27 | 0 | 0 | 0 | 0 | 0 | 0 | 30 | 0 | 0 | 4 | 0 | 0 |
| COCCOCCOc1cc2ncc3c4ccc(C#N)cc4[nH]c3c2cc1OC | 6 | 13 | 98.2 | 92.9 | 34 | 48 | 21 | 94.5 | 97.7 | 0 | 12 | 0 | 0 | 0 | 0 | 0 | 47 | 29 | 94 | 49 |
| O=C(Nc1cccc(-c2nn3ccccc3c2-c2ccnc(Nc3cccc(F)c3)n2)c1)c1c(F)ccc(F)c1Cl [GSK357952] | 0 | 9 | 18 | 99.7 | 36 | 20 | 2 | 0 | 0 | 0 | 21 | 0 | 0 | 0 | 0 | 24 | 0 | 10 | 0 | 0 |
| COc1cccc(-c2ccc3c(NC(=O)C4CC4)n[nH]c3n2)c1 [SB-710903] | 19 | 30 | 0 | 34 | 0 | 10 | 25 | 0 | 0 | 0 | 0 | 0 | 0 | 9 | 0 | 0 | 27 | 12 | 0 | 0 |
| C[C@@H]1CC[C@@H](C(=O)Nc2ccccc2)CN1c1cc(-c2ccc3c(N)n[nH]c3c2)nc(N)n1 [GSK2286062] | 13 | 10 | 0 | 23 | 64 | 7 | 29 | 0 | 21 | 0 | 0 | 0 | 0 | 0 | 2 | 0 | 0 | 31 | 0 | 4 |
| CC(C)c1nc(-c2cccc(NS(=O)(=O)c3c(F)cccc3F)c2F)c(-c2ccnc(Nc3ccc(N4CCOCC4)nc3)n2)s1 [GSK2008607] | 100 | 100 | 90 | 100 | 0 | 94.6 | 98.7 | 0 | 0 | 49 | 0 | 6 | 0 | 0 | 0 | 0 | 31 | 11 | 0 | 0 |
| COc1cc(Nc2nccc(-c3c(-c4cccc(NC(=O)c5c(F)cccc5F)c4)nn4ccccc34)n2)cc(OC)c1OC [GSK323521] | 8 | 29 | 89 | 99.7 | 13 | 25 | 3 | 4 | 10 | 27 | 9 | 4 | 16 | 0 | 9 | 11 | 0 | 17 | 0 | 5 |
| O=C(NC1CCN(c2ccnc(Nc3ccc(F)cc3)n2)C1)c1cc2ccccc2s1 (stereo not shown) [GSK1379716] | 11 | 32 | 0 | 28 | 0 | 25 | 13 | 19 | 7 | 0 | 0 | 0 | 0 | 0 | 0 | 0 | 4 | 20 | 0 | 11 |
| Cc1cccc(Nc2nc(N[C@H]3CCNC3)ncc2C(N)=O)c1.Cl [GSK2197149] | 7 | 34 | 58 | 89 | 7 | 7 | 15 | 66 | 68 | 0 | 0 | 0 | 0 | 0 | 0 | 8 | 0 | 28 | 68 | 76 |
| c1ccc(-c2cnc3nccnn23)cc1 [AH20685] | 0 | 15 | 0 | 23 | 0 | 0 | 0 | 40 | 0 | 0 | 0 | 0 | 0 | 0 | 0 | 0 | 0 | 0 | 0 | 9 |
| O=C(Nc1cccc(-c2nn3ccccc3c2-c2ccnc(Nc3cccc(C(F)(F)F)c3)n2)c1)c1c(F)cccc1F [GSK292658] | 0 | 0 | 10 | 97.3 | 0 | 15 | 8 | 0 | 0 | 0 | 22 | 0 | 0 | 0 | 0 | 8 | 1 | 0 | 0 | 0 |
| CN(C)S(=O)(=O)c1cc(-c2ccc3nccc(-c4cccc(S(N)(=O)=O)c4)c3c2)cnc1N [GSK1669921] | 0 | 0 | 0 | 16 | 9 | 31 | 17 | 0 | 8 | 95.5 | 96 | 100 | 96.6 | 98.8 | 99.9 | 96.5 | 96.6 | 19 | 0 | 12 |
| Clc1ccc(-c2nn3ncccc3c2-c2ccnc(Nc3ccc4c(c3)OCCO4)n2)cc1 [GW829116] | 0 | 0 | 24 | 99.9 | 0 | 0 | 0 | 0 | 0 | 0 | 0 | 0 | 0 | 0 | 0 | 0 | 25 | 13 | 6 | 0 |
| Cn1cc(-c2ccc3c(c2)CCN3C(=O)Cc2cccc(F)c2)c2c(N)ncnc21 [GSK2603358] | 0 | 17 | 78 | 99.8 | 0 | 12 | 18 | 1 | 0 | 80 | 0 | 3 | 0 | 28 | 30 | 0 | 11 | 0 | 0 | 0 |
| Nc1ncnc2c1nc(-c1ccccc1)n2-c1ccccc1 [SKF-97293] | 0 | 0 | 36 | 0 | 2 | 6 | 25 | 17 | 0 | 4 | 6 | 16 | 27 | 17 | 13 | 29 | 20 | 39 | 0 | 24 |
| c1ccc(Oc2ccc(Nc3ccnc4cc(-c5ccc(CNCCN6CCOCC6)o5)ccc34)cc2)nc1 [GW567145] | 0 | 2 | 65 | 89 | 0 | 6 | 11 | 3 | 0 | 0 | 0 | 0 | 0 | 0 | 0 | 0 | 50 | 0 | 0 | 0 |
